Screening results as filed in PubChem.
TDP1 cell CPT: qHTS for Inhibitors of human tyrosyl-DNA phosphodiesterase 1 (TDP1): qHTS in cells in presence of CPT | chicken DT40 Tdp1-/-;hTDP1 cells + 20 nM CPT, ATP luminescence, 48 h | AID 686979, 2013 | 420,000 compounds, 12% hits | Potency, µM (highest dose often 46.2 µM), for inactives: at the highest dose activity change, negative = growth inhibition, hits mostly inhibitors; note: % is set by controls: 0 for no effect and ±100 for the full control effect; nearly all actives have a fitted effect of over 55% in size
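Cell growth measured by CellTiter-Glo luminescence after a minimum 48 h, 37 C compound exposure with 20 nM CPT in Tdp1-knockout DT40 cells stably expressing hTDP1, seeded 400/well; qHTS titration format.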
TGFb inhibitor: qHTS for Inhibitors of TGF-b | HepG2 CAGA-GFP TGF-b/SMAD3 reporter, GFP fluorescence, 18 h; TGF-beta stimulated, 500 pg/mL final | Potency, µM (doses to about 46.1 µM), without a hit: at the highest dose activity, negative = inhibition, hits mostly inhibitors | 410,000 compounds, 1.2% hits | AID 588855, 2011; note: % is set by controls: 0 for no effect and ±100 for the full control effect; nearly all actives have a fitted effect of over 65% in size
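Per well, imaged GFP fluorescence of HEPG2 CAGA-GFP cells gives the signal; cells get compound, then TGF-beta (500 pg/mL final), 18 h at 37 degrees C; %Activity versus -TGF-beta and +DMSO controls.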
HT1080 IDH1KD tx: qHTS for induction of synthetic lethality in tumor cells producing 2HG: qHTS for the HT-1080-IDH1KD cell line; HT-1080 IDH1 knockdown viability, ATP luminescence, 48 h; Potency, µM (highest dose often 46.1 µM), inactives show top-dose activity, negative = toxicity, hits mostly cytotoxic; 360,000 compounds, 2% hits; AID 686971, 2013;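 note: 0% = DMSO wells and -100% = cell-free medium wells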
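In this qHTS, HT-1080 cells depleted of IDH1 are exposed for 48 h at 37 °C to compound titrations. Toxicity is scored from CellTiter-Glo luminescence, with DMSO as full viability and medium alone as none.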
HepG2 tox: qHTS for Inhibitors of TGF-b: Cytotox Counterscreen; HepG2 CAGA-GFP viability, ATP luminescence, 18 h; Potency, µM (top dose mostly 46.1 µM), inactives show top-dose activity change, negative = cytotoxicity, most hits filed as cytotoxic; 410,000 compounds, 0.76% hits; AID 588856, 2011
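CellTiter-Glo luminescence gave cytotoxicity after 18 hours at 37 degrees C. The cells were HepG2 CAGA-GFP in 1% FBS DMEM, stimulated with 500 pg/mL TGF-beta after compound addition. %Activity was normalised to no-cell wells (complete cell-killing) and DMSO (no toxicity), and curves were fitted and classified.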
DT40 TDP1 no CPT: qHTS for Inhibitors of human tyrosyl-DNA phosphodiesterase 1 (TDP1): qHTS in cells in absence of CPT; 420,000 compounds, 15% hits; Potency, µM (series often up to 46.2 µM), without a hit: top-dose activity change, negative = growth inhibition, hits mostly inhibitors; DT40 Tdp1-/- hTDP1 cells, no CPT, ATP luminescence, 48 h; note: % is set by controls: 0 for no effect and ±100 for the full control effect; nearly all actives have a fitted effect of over 55% in size
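Growth kinetics read by CellTiter-Glo luminescence after ≥48 hr at 37 °C. Cells: DT40 Tdp1-/- stably carrying human TDP1, 400 per well, compound exposure in the absence of CPT (DMSO vehicle).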
HT1080-NT tox: qHTS for induction of synthetic lethality in tumor cells producing 2HG: qHTS for the HT-1080-NT fibrosarcoma cell line; HT-1080-NT fibrosarcoma viability, CellTiter-Glo ATP luminescence, 48 h; Potency, µM (titrated, usually from 46.1 µM), for inactives: at the highest dose activity, negative = less viability, most hits filed as cytotoxic; 360,000 compounds, 1.6% hits;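 note: NT is the 2HG producing partner of a matched IDH1 knockdown line; 0% = DMSO-treated cells and -100% = media-only wells without cells; nearly all actives have a fitted effect of over 55% in size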
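Fibrosarcoma NT cells, 750 per well in 5% FBS RPMI, were exposed to compound for 48 hours. Viability: CellTiter-Glo luminescence.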
* = called active by the depositor; ? = inconclusive; / = no result given; [ ] = remark or other dose. Hits are enriched below; roughly 17% of the tested compounds scored in any of these assays. Calls come from the whole dose curve; as a rule, active = well fitted curve in the direction sought with a large enough effect; inconclusive = small, poorly fitted or top-dose-only effect, or another doubt; inactive = no such curve, though single readings can be large; an effect the other way counts as inactive or inconclusive. Potency is the fitted concentration of half-maximal effect.

SMILES	TDP1 cell CPT	TGFb inhibitor	HT1080 IDH1KD tx	HepG2 tox	DT40 TDP1 no CPT	HT1080-NT tox
O=C(c1cc2ccccc2oc1=O)N(Cc1cccs1)CC1CCCO1 (stereo unspecified)	?	-7%	24%	-4%	?	1%
O=C(NCc1ccc(F)cc1)C(c1ccco1)N(C(=O)c1csnn1)C1CC1 (stereo unspecified)	-17%	10%	1%	9%	1%	1%
CC(=O)c1ccc(-c2cc(F)cc3c2OC(CNC(=O)Cc2cn4ccsc4n2)C3)s1 (stereo unspecified)	2%[9.04 µM]	/	/	/	-23%	/
Cc1ccc(N=Cc2ccc(O)cc2O)cc1F	?	0%	5%	-41%	21µM*	-10%
O=C(COc1ccc(-c2ccccc2)cc1)NNC(=O)Nc1ccc(F)cc1F	5%	3%	8%	-4%	-1%	-7%
CCOC(=O)C1=C(N)n2c(s/c(=C\c3ccco3)c2=O)=C(C(=O)OC(C)C)C1c1ccco1 (stereo unspecified)	?	-2%	-9%	-76%	21µM*	13%
O=C(Nc1ccc([N+](=O)[O-])cc1)Nc1nc(-c2ccc(Cl)s2)cs1	4.6µM*	?	7.3µM*	10µM*	3.7µM*	6.5µM*
COc1ccccc1OCC(=O)Nc1oc(-c2ccccc2)c(-c2ccccc2)c1C#N	-1%	?	0%[9.24 µM]	3%	-20%	-29%
CCN1CCN(C(c2cccs2)C(C)NS(=O)(=O)c2ccc(C)cc2)CC1 (stereo unspecified)	-20%	2%	-2%	-4%	?	5%
CCc1ccc(CNC(=O)C2CCCN(S(=O)(=O)N(CC)c3ccccc3)C2)cc1 (stereo unspecified)	?	-21%	-7%	1%	?	-6%
S=C(N/N=C/c1ccc(Cl)c(Cl)c1)Nc1ccccc1Cl	23µM*	-1%	8.2µM*	-52%	?	15µM*
Cc1ccc(-c2cc(C(=O)NC(C)c3ccccc3)c3ccccc3n2)cc1C (stereo unspecified)	?	-13%	/	-4%	?	/
CC(=O)NCCNc1nc(-c2ccccc2CN(C)C)nc2ccccc12	13%	/	/	/	4%	/
O=C(Cc1ccccc1)CC(CC(=O)c1ccccc1)c1ccccc1 (stereo unspecified)	16µM*	-6%	-16%	-51%	23µM*	-3%
COc1cccc(C=Nc2cc(C(C)C)c(O)cc2C)c1O	4.1µM*	-28%	-18%	-8%	3.3µM*	-3%
O=C(CSc1ncc2c(n1)-c1cc(Cl)ccc1N(Cc1ccccc1F)S2(=O)=O)Nc1cccc(C(F)(F)F)c1	18µM*	-13%	/	-29%	?	/
FC(F)(F)C(Oc1nc(Nc2ccc(Cl)cc2)nc(N2CCOCC2)n1)C(F)(F)F	?	34%	-5%	-13%	21µM*	?
COc1cc(C2c3c(oc4ccc(F)cc4c3=O)C(=O)N2c2nc(C)c(C)s2)cc(OC)c1OC (stereo unspecified)	7%	15%	/	-1%	-1%	/
COc1cccc(N2CCN(C(=O)c3ccc4nc(N5CCCCC5)sc4c3)CC2)c1	?	-7%	0%	-36%	16µM*	8%
COc1ccccc1-n1c(C)cc(/C=C2\C(=N)N3N=C(CC(=O)N4CCOCC4)SC3=NC2=O)c1C	18µM*	10%	-9%	-16%	?	-10%
